Many of the other results were omitted from the sample, so hits are more common in it than they were.
NOMO-1 viab = NOMO-1 AML cell viability reduction, primary screen, STK33 inhibitor project, CellTiter-Glo luminescence | NOMO-1 AML viability, 72 h | inhibition, % (no concentration beside the values) | hit rate 7.5% among 37,000; in the data active means inhibition above about 80%; inconclusive means no clear call, values can overlap the other calls
STK33 inh = STK33 kinase inhibitors, primary screen, biochemical, luminescence, ADP-Glo, MBP substrate; hit rate 0.44% among 27,000; AID 2322, 2010; inhibition, % at 12.5 µM; in the data active means inhibition above about 20%; inconclusive means no clear call, values can overlap the other calls
Target sequence (Q9BYT3 whole entry, looked up): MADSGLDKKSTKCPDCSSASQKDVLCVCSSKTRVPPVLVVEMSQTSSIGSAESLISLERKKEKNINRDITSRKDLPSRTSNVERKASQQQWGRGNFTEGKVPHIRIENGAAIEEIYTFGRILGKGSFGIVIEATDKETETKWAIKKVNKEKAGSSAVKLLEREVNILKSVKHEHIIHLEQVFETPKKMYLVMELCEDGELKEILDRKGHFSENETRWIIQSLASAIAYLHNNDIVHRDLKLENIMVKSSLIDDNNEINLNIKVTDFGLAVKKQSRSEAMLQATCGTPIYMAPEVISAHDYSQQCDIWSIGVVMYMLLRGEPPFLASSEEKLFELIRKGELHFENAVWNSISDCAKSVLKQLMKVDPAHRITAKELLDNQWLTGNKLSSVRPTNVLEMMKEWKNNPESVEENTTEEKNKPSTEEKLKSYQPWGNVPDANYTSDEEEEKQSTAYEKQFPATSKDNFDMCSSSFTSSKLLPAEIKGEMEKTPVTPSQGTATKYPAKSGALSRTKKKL
PD-1 reversal = activators reversing PD-1 mediated T-cell inhibition, primary screen, luminescence, primary human CD4 T cells, PD-L1 beads; CellTiter-Glo 96 h; activation, % (concentration not given with the values); 29,000 tested, under 10 active; AID 2316, 2010; call rule not given here
Hits are given with their value; - = inactive; ? = inconclusive; . = no result given.

SMILES	NOMO-1 viab	STK33 inh	PD-1 reversal
COc1cc(/C=C\C(=O)O)cc(OC)c1OC	.	-	.
COc1ccc(S(=O)(=O)Nc2ccc3c(c2)CC(=O)N([C@H](C)CO)C[C@@H](C)[C@@H](CN(C)Cc2ccc(C(=O)Nc4ccccc4N)cc2)O3)cc1	91.8	.	-
COc1cc(O)cc(C2=C(C)CC(O)C2=O)c1 (stereo unspecified)	-	-	-
C[C@@H]1CCCCO[C@@H](CN(C)Cc2ccc(C(=O)Nc3ccccc3N)cc2)[C@@H](C)CN([C@H](C)CO)C(=O)c2cc(NS(C)(=O)=O)ccc2O1	?	.	-
Cc1ccc(NC(=O)CSc2nc3sc4c(c3c(=O)n2-c2ccccc2)CCCC4)c(C)c1	-	-	-
C[C@H](CO)N1C[C@H](C)[C@H](CN(C)S(=O)(=O)c2ccc(Cl)cc2)Oc2ccc(NC(=O)CCC(F)(F)F)cc2CC1=O	121	-	.
Cc1cccc(NC(=O)CC2OCCN(Cc3ccccc3)C2=O)c1 (stereo unspecified)	-	-	-
CCOc1ccc(NC(=O)C(C)n2nc([N+](=O)[O-])c(Br)c2C)cc1 (stereo unspecified)	-	-	-
COc1ccc(C(=O)C(C)Oc2ccc(NC(=O)c3cccc(OC)c3)cc2)cc1 (stereo unspecified)	125	-	-
CCCN(CCC)C(=O)c1cccc2c1-c1ccccc1C2=O	-	.	-
COc1ccc(CN(C)C[C@H]2Oc3ccc(NC(=O)Nc4ccc(OC)cc4)cc3C(=O)N([C@@H](C)CO)C[C@@H]2C)cc1	-	.	.
C[C@@H]1CN([C@H](C)CO)C(=O)Cc2cc(NS(=O)(=O)c3cccs3)ccc2O[C@@H]1CN(C)Cc1ccc(Oc2ccccc2)cc1	117.9	-	.
COc1cccc(N(CC(=O)Nc2cccc(Cl)c2C)S(C)(=O)=O)c1	-	-	-
Cc1ccnc(N=Cc2c(C)[nH]n(-c3ccccc3)c2=O)c1	-	.	-
CCN(CC)c1ccc2cc(C(=O)Nc3ccccc3)c(=N)oc2c1	-	.	-
COc1ccc(CN(C)C[C@H]2Oc3ccc(NC(=O)Nc4ccc(F)cc4)cc3C(=O)N([C@@H](C)CO)C[C@H]2C)cc1	-	.	-
C[C@H]1CN([C@@H](C)CO)C(=O)Cc2cc(NC(=O)Nc3ccc(C(F)(F)F)cc3)ccc2O[C@H]1CN(C)Cc1ccc(-c2ccccc2)cc1	127.8	-	-
C[C@H](CO)N1C[C@H](C)[C@@H](CN(C)Cc2ccc(Cl)c(Cl)c2)Oc2c(NS(=O)(=O)c3ccc(F)cc3)cccc2C1=O	-	.	.
COc1ccc(Cl)cc1NC(=O)CN(c1ccc(Br)c(C)c1)S(C)(=O)=O	-	-	-
OC(Cc1ccccc1)(c1ccccc1)c1ccccc1N=Cc1ccc2c(c1)OCO2 (stereo unspecified)	91	.	-
C[C@@H]1CN([C@H](C)CO)C(=O)Cc2cc(NC(=O)Nc3ccc(C(F)(F)F)cc3)ccc2O[C@@H]1CN(C)Cc1ccc(C(=O)Nc2ccccc2N)cc1	138	.	-
Cn1nnnc1SCC(=O)Nc1cccc(Cl)c1Cl	-	-	.
C[C@@H]1CN([C@@H](C)CO)C(=O)c2cccc(NC(=O)C3CCCCC3)c2O[C@H]1CN(C)Cc1ccccc1	95.9	.	-
CC(C)(C)C(=O)Nc1ccc2c(c1)C(=O)C(=O)c1ccccc1-2	98	-	-
CC1CC[C@]2(C(=O)O)CC[C@]3(C(=O)O)C(=CCC4[C@@]5(C)CC[C@H](OC6OC(C)C(O)C(OC7OC(CO)C(O)C(O)C7O)C6O)C(C)(C)C5CC[C@]43C)C2C1C (stereo partly specified)	-	-	-
SMILES	NOMO-1 viab	STK33 inh	PD-1 reversal
C[C@H]1CN([C@@H](C)CO)C(=O)c2cc(NC(=O)Cc3cn(C)c4ccccc34)ccc2O[C@@H]1CN(C)Cc1ccc(-c2ccccc2)cc1	-	.	-
C[C@@H]1CN([C@H](C)CO)C(=O)Cc2cc(NS(=O)(=O)c3ccc(F)cc3)ccc2O[C@@H]1CN(C)Cc1ccccc1	-	-	-
CC(C)(CO)NCc1ccc(-c2ccccc2)o1	-	-	-
COc1ccc([N+](=O)[O-])cc1NC(=O)C(CC(C)C)N1C(=O)c2ccccc2C1=O (stereo unspecified)	-	-	-
CCOc1ccc(NC(=O)CSc2nnc3c4c5c(sc4nc(SC)n23)CCC5)cc1	-	-	.
C[C@H]1CN([C@@H](C)CO)C(=O)Cc2cc(NC(=O)Nc3ccc(C(F)(F)F)cc3)ccc2O[C@@H]1CN(C)Cc1ccc(Cl)c(Cl)c1	-	-	.
COC(=O)C1CCCN1S(=O)(=O)c1ccccc1 (stereo unspecified)	92.6	.	-
C[C@H]1CN([C@@H](C)CO)C(=O)Cc2cc(NC(=O)Nc3ccccc3)ccc2O[C@H]1CN(C)Cc1ccc(C(=O)Nc2ccccc2N)cc1	139	.	-
COc1ccccc1NC(=O)CSCC#N	-	-	-
CCc1ccc(C(=O)CC2OC(=O)c3c2ccc(OC)c3OC)cc1 (stereo unspecified)	-	.	-
C[C@@H]1CCCCO[C@@H](CN(C)C(=O)Nc2ccc(C(F)(F)F)cc2)[C@@H](C)CN([C@H](C)CO)C(=O)c2cc(NS(=O)(=O)c3ccc(F)cc3)ccc2O1	110.0	-	-
C[C@@H]1CN([C@H](C)CO)C(=O)c2cccc(NC(=O)C3CCCCC3)c2O[C@H]1CN(C)Cc1ccc(Cl)c(Cl)c1	?	.	-
Cc1ccc(S(=O)(=O)Nc2cccc3c2O[C@H](CN(C)Cc2ccc(Cl)c(Cl)c2)[C@@H](C)CN([C@@H](C)CO)C3=O)cc1	-	.	.
CCC1c2[nH]c3ccccc3c2CCN1C(=O)c1ccc(Cl)cc1 (stereo unspecified)	84	.	-
O=C1Cc2c([nH]c3ccc(Br)cc23)-c2ccccc2N1	89	-	-
O=C(Nc1cc(-c2ccc(Cl)cc2)[nH]n1)C1Cc2ccccc2C1	-	.	-
COc1cccc(NC(=O)CSc2nnc(-c3ccncc3)n2-c2ccc(C)cc2)c1	-	-	-
CCn1c(SCC(=O)Nc2ccc(Br)cc2Cl)nnc1-c1cccc([N+](=O)[O-])c1	-	-	-
Oc1ccc2c(c1O)OCC1c3cc4c(cc3OC21)OCO4 (stereo unspecified)	105	-	-
COc1cc(O)cc2cc3c(c(O)c12)C(=O)C[C@@](C)(O)C3	-	-	-
C[C@H]1CN([C@@H](C)CO)C(=O)c2cc(NS(=O)(=O)c3ccccc3)ccc2O[C@H]1CN(C)Cc1ccc(Cl)c(Cl)c1	-	-	-
C[C@@H]1CN([C@@H](C)CO)C(=O)c2cc(NC(=O)Cc3ccccc3)ccc2O[C@H]1CN(C)Cc1ccc(C(=O)Nc2ccccc2N)cc1	?	.	-
COC(=O)[C@@H]1[C@H]2C[C@H]3c4[nH]c5ccccc5c4CCN3C[C@@H]2CC[C@@H]1O	-	-	-
C[C@H](CO)N1C[C@H](C)[C@H](CN(C)Cc2ccc(Cl)c(Cl)c2)Oc2c(NS(=O)(=O)c3ccc(Cl)cc3)cccc2C1=O	109	.	.
CC(=O)NCCOc1ccc(C2CCCCC2)cc1	-	-	-
SMILES	NOMO-1 viab	STK33 inh	PD-1 reversal
O=C(O)CC1CCC(CC(O)/C=C\C/C=C\CCCCCO)O1 (stereo unspecified)	117	-	-
S=c1[nH][n+]2c(-c3ccccc3)cc(-c3ccccc3)nc2s1	-	.	-
C[C@@H]1CN([C@H](C)CO)C(=O)Cc2cc(N(C)C)ccc2O[C@@H]1CN(C)Cc1ccc(Cl)c(Cl)c1	99	-	-
CCN1C(=O)C(=Cc2c(O)n(CC)c(=O)n(CC)c2=O)C(=O)N(CC)C1=O	-	-	-
COc1ccc(NC(=O)Nc2ccc3c(c2)C(=O)N([C@H](C)CO)C[C@@H](C)[C@@H](CN(C)Cc2ccncc2)O3)cc1	-	.	-
O=C(O)CCNC(=O)c1ccco1	-	.	-
C[C@@H]1CN([C@@H](C)CO)C(=O)c2cc(NC(=O)Nc3ccc(C(F)(F)F)cc3)ccc2O[C@@H]1CN(C)Cc1ccc(Cl)c(Cl)c1	108	.	-

Bioassay records: PubChem, Broad Institute
